# Results filed as inconclusive are left out. Entries that show only a call come without a potency. Active and inactive are the calls of the source. Calls come from the whole dose curve; as a rule, active = well fitted cell-killing curve with a large enough effect; inconclusive = small, poorly fitted or top-dose-only effect; inactive = no such curve, though single readings can be large or run the other way.
# Test: qHTS of pediatric cancer cell lines to identify multiple opportunities for drug repurposing: Primary screen for SK-N-SH cells (AID 1347098); note: nearly all actives have a fitted effect of over 65% in size
# Details: SK-N-SH viability, CellTiter-Glo luminescence, 48 h; series mostly up to 57 µM
# Text: Drug repurposing or repositioning has been offered as a strategy for drug development in oncology programs. This approach has special potential for childhood cancers and other rare or orphan diseases, where the expected return on new drug development has been a disincentive to pharmaceuticals.
# In this project we exploit the poly-pharmacology of drugs to discover new indications via phenotypic screening of a panel of 19 well-characterized cell lines derived from solid tumors seen in children and adolescents. The goal is to identify approved drugs with previously unrecognized anticancer properties that has the potential to reveal new mechanisms and biological processes involved in carcinogenesis or drug resistance. We employed a titration-based paradigm (quantitative high-throughput screening or qHTS), where all compounds were tested at multiple concentrations for their effect on cell viability. Concentration-response curves (CRCs) were derived directly from the primary screen, and both potency and efficacy values were used to identify compounds with robust bioactivity profiles. We screened the NIH Chemical Genomics Center (NCGC) Pharmaceutical Collection (NPC) and Mechanism Interrogation Plate (MIPE) small molecule collections of approved and investigational compounds against these cell lines; and measured metabolically active cells after 48 hours of compound treatment as a proxy for cell viability.
# Assay Submitter: Nathalia J. Martinez, National Center for Advancing Translational Sciences, National Institutes of Health, Rockville, MD, USA; email: natalia.martinez@nih.gov
# [1] Shen, M et al. Quantitative high-throughput phenotypic screening of pediatric cancer cell lines identifies multiple opportunities for drug repurposing. Oncotarget 2017 Dec 19;9(4):4758-4772. PMID 29435139.
# The cells were obtained from University of North Carolina (UNC), Pediatric Preclinical Testing Program (PPT), and Coriell Institute (CI).
# qHTS cell viability assay:
# Cells were assayed in growth media at a density of 500-1,000 cells/well. Five microliters of cells were dispensed into 1,536-well, white, solid-bottom, TC-treated plates (Greiner Bio One) using a multidrop dispenser and incubated at 37 degrees C, 5% CO2, under a humidified atmosphere for 5 hours. Twenty-three nanoliters of compounds and controls (neutral control DMSO or positive control bortezomib at final concentration of 2.3 µM) were subsequently transferred by Kalypsys pintool. For primary screens, the MIPE collection was tested at 11-point dilutions (final concentrations range from 0.78 nM to 46 µM) and the NPC collection at 8-point dilutions (final concentrations range from 0.59 nM to 46 µM). Compounds tested in follow-up screens were assayed at 11-point dilutions. Cells were incubated for 48 hours, followed by addition of 3 µL of CellTiter-Glo (Promega). After a 15 min incubation at room temperature, samples were analyzed for luminescence intensity using a ViewLux High-throughput CCD imager equipped with clear filters.
# Potency is the fitted concentration of half-maximal effect.
row,Structure (SMILES),Potency
1,O=C(O)Cc1ccc(OCCNC[C@H](O)c2ccccc2)cc1,inactive
2,NS(=O)(=O)c1cc(C(=O)NN2C[C@H]3[C@H]4CCC(C4)[C@H]3C2)ccc1Cl,inactive
3,CO[C@@]1(NC(=O)CSC[C@@H](N)C(=O)O)C(=O)N2C(C(=O)O)=C(CSc3nnnn3C)CS[C@@H]21,inactive
4,Nc1ncnc2nc[nH]c12,inactive
5,C/C(=N/NC(=O)c1ccncc1)C(=O)O,inactive
6,Cc1ccc(/C=N/n2c(-c3ccccc3)csc2=S)cc1,inactive
7,O=C(CCC1CCN(Cc2ccccc2)CC1)c1ccc2c(c1)NCCCC2,30.7 µM (active)
8,CN(C)CCN1CCN(c2cccc(Cl)c2)C1=O,inactive
9,CC(C)OC(=O)c1cc2c(OCC(O)CNC(C)(C)C)cccc2[nH]1 (stereo not given),inactive
10,CCOC(=O)C1=C(C)NC(C)=C(C(=O)OCC)C1c1ccccc1/C=C/C(=O)OC(C)(C)C,27.3 µM (active)
11,CCN(CC)CCOc1ccc(/C(=C(\Cl)c2ccccc2)c2ccccc2)cc1,30.7 µM (active)
12,O=C(O)c1cn(C2CC2)c2cc(Cl)c(F)cc2c1=O,inactive
13,C[C@H]1C[C@@H]2[C@H]([C@@H](O)C[C@@]3(C)[C@H]2CC[C@]3(O)C(=O)CO)[C@@]2(C)C=CC(=O)C=C12,inactive
14,COC(=O)C1=C(C)NC(COC(N)=O)=C(C(=O)OC(C)C)C1c1cccc(Cl)c1Cl (stereo not given),24.4 µM (active)
15,C#Cc1ccc(-c2ccccc2F)cc1,inactive
16,O=C(O)[C@@H](O)[C@H](O)[C@H](O)[C@@H](O)C(=O)O,inactive
17,COC(=O)c1c(Cl)c(Cl)c(C(=O)OC)c(Cl)c1Cl,inactive
18,O=C(O)CCC(=O)OC[C@@H](NC(=O)C(Cl)Cl)[C@H](O)c1ccc([N+](=O)[O-])cc1,inactive
19,O=C(Nc1ccc(Cl)cc1)Nc1ccc(Cl)c(C(F)(F)F)c1,8.64 µM (active)
20,O=C(CCCl)NCCc1ccccc1,inactive

row,Structure (SMILES),Potency
1,CCO[C@H](Cc1ccc(OCCc2ccc(OS(C)(=O)=O)cc2)cc1)C(=O)O,inactive
2,CCOC(=O)C(=O)CCCCCCl,inactive
3,OC1(c2ccc(Cl)c(C(F)(F)F)c2)CCN(CCCC(c2ccc(F)cc2)c2ccc(F)cc2)CC1,24.4 µM (active)
4,Cc1ccc(C(=O)C(=O)O)cc1C,inactive
5,COc1cc(C=O)ccc1O,inactive
6,Cc1nc2n(c(=O)c1CCN1CCC(C(=O)c3ccc(F)cc3)CC1)CCS2,inactive
7,CC1(C)S[C@@H]2[C@H](NC(=O)C(c3ccccc3)S(=O)(=O)O)C(=O)N2[C@H]1C(=O)O (stereo not given in full),inactive
8,CC(C)(C)c1nnc(NS(=O)(=O)c2ccccc2)s1,inactive
9,CN1CCC(Nc2ncc3ncnc(Nc4ccc(F)c(Cl)c4)c3n2)CC1,17.2 µM (active)
10,Cc1cc(O)c2c(O)c3c(O)cccc3cc2c1,inactive
11,N#CSCC(=O)O,inactive
12,CCOC(=O)c1cc(=O)c2c(OCC(COc3cccc4oc(C(=O)OCC)cc(=O)c34)OC(=O)[C@@H](N)CCCCN)cccc2o1,inactive
13,CC(C(O)c1ccccc1)N(C)CCOC(c1ccccc1)c1ccccc1 (stereo not given),30.7 µM (active)
14,COC(=O)c1cc(Cl)c(NC(C)=O)cc1OC,inactive
15,O=C(O)Cn1c(=O)n(Cc2ccc(Br)cc2F)c(=O)c2ccc(Cl)cc21,inactive
16,CC(=O)O[C@@H]1CC2C3CCc4cc(OC(=O)c5ccccc5)ccc4C3CCC2(C)[C@H]1OC(C)=O (stereo not given in full),inactive
17,Cc1c(F)cc2c(=O)c(C(=O)O)cn3c2c1CCC3C (stereo not given),inactive
18,CN1CCCN(C(c2ccccc2)c2ccc(Cl)cc2)CC1 (stereo not given),15.4 µM (active)
19,Nc1ccc(C(=O)OCC(O)CO)cc1 (stereo not given),inactive
20,O=C(O)c1ccc(OCCN2CCCCC2)cc1,inactive
